# Measured values: PubChem BioAssay (Tox21)
# A number with no mark means an inactive call. Calls come from the whole dose curve.
# Assay: qHTS assay to identify small molecule agonists of the sonic hedgehog signaling (Shh) pathway (AID 1259368);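 note: NIH/3T3-derived 3T3Gli1-Luc cells carrying a stable Gli1-driven firefly luciferase reporter; nearly all actives have a fitted effect of over 15% in size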
# Settings: NIH/3T3 Gli1-Luc reporter, luciferase, 24 h; series mostly up to 92.4 µM; activity change: at the top concentration
# Text: National Center for Advancing Translational Sciences [NCATS]
# NIH Chemical Genomics Center [NCGC]
# U.S. Environmental Protection Agency [EPA]
# National Institutes of Environmental Health Sciences [NIEHS]
# National Toxicology Program [NTP]
# The sonic hedgehog (Shh) pathway is essential for normal embryonic development. Dysregulation of the Shh pathway can cause severe developmental defects in organs. Therefore chemicals that interfere with the pathway are potential developmental toxicants. A cell line designated 3T3Gli1-Luc (DMB/OARSA/CFSAN/FDA, Laurel, MD), a NIH/3T3 derived clone containing stably integrated Gli1-Luc reporter is used to detect chemical interference of the Shh pathway, by changes in the expression of the firefly Luc gene under the control of the Gli1 transcriptional response element. This cell line was used to screen Tox21 libraries for identifying and prioritizing the potential developmental toxicants that interfere Shh pathway.
# 3T3 Gli1-Luc cells were dispensed at 2,000 per well in 5uL of culture medium into white solid bottom 1536-well plates (Greiner Bio-One, Monroe, NC) using a Multidrop Combi (Thermo Scientific, Waltham, MA) dispenser. The assay plates were incubated at 37 C and 5% CO2 for 4hr, and then 23nL of compounds dissolved in DMSO and positive control were transferred using a Pintool station (Wako, San Diego, CA). The assay plates were incubated at 37C and 5% CO2 for 24hr. For luciferase read, 4uL of Amplite Luciferase reporter gene assay reagent (AAT Bioquest, Inc. Sunnyvale, CA) was added to each well of the assay plates using Flying Reagent Dispenser (FRD, Aurora Discovery, San Diego, CA) and incubated at room temperature for 30min. The luminescence signal was measured using a ViewLux plate reader (Perkin Elmer, Shelton, CT).
# % is set by controls: 0 for no effect and ±100 for the full control effect.
row,Structure (SMILES),activity change
1,CC(C)(C)c1cccc(O)c1,0.161%
2,CCCC1CCC(=O)O1 (stereo not given),0.608%
3,Clc1cccc(-c2cc(Cl)cc(Cl)c2)c1,-0.186%
4,CC1(C)C(=O)N(Cl)C(=O)N1Br,-0.0947%
5,O=c1oc2c(O)c(O)cc3c(=O)oc4c(O)c(O)cc1c4c23,"-1.7% [at 18.9 µM, active compounds read high]"
6,NNS(=O)(=O)c1ccc(Oc2ccc(S(=O)(=O)NN)cc2)cc1,0.867%
7,NS(=O)(=O)c1cc(-c2nn[nH]n2)c(NCc2cccs2)cc1Cl,"0.0929% [at 42.5 µM, active compounds read high]"
8,Cc1nc(N)nc(N)c1-c1ccc(Cl)c(Cl)c1,"-1.34% [at 42.5 µM, active compounds read high]"
9,CC(=O)OC1C2(C)CCC(C2)C1(C)C (stereo not given),-0.554%
10,CCCOc1ccc2c(c1)CC[C@@H]1[C@@H]2CC[C@]2(C)C(OC)CC[C@@H]12 (stereo not given in full),"0.527% [at 42.5 µM, active compounds read high]"
11,CCN1CC(CCN2CCOCC2)C(c2ccccc2)(c2ccccc2)C1=O (stereo not given),"-0.69% [at 42.5 µM, active compounds read high]"
12,Cc1cc(NS(=O)(=O)c2ccc(N)cc2)nc(C)n1,"0.14% [at 42.5 µM, active compounds read high]"
13,OCCN(CCO)c1ccccc1,0.204%
14,COc1ccc(Nc2ccc(OC)cc2)cc1,8.87%
15,CCN(CC)CC1CCCCN1CC(=O)N1c2ccccc2C(=O)Nc2cccnc21 (stereo not given),"-0.254% [at 42.5 µM, active compounds read high]"
16,CCCCCOc1ccc(C2SC(=O)NC2=O)cc1OCC (stereo not given),"1.75% [at 42.5 µM, active compounds read high]"
17,CCCNC(C)C(=O)Nc1c(C)csc1C(=O)OC (stereo not given),"0.431% [at 42.5 µM, active compounds read high]"
18,NC(=O)Cc1cccc(C(=O)c2ccccc2)c1N,"0.023% [at 42.5 µM, active compounds read high]"
19,C[C@@H]1CN(c2c(F)c(N)c3c(=O)c(C(=O)O)cn(C4CC4)c3c2F)C[C@H](C)N1,"-0.971% [at 18.9 µM, active compounds read high]"
20,CCCc1c2oc(C(=O)O)cc(=O)c2cc2c(=O)cc(C(=O)O)n(CC)c12,"-1.2% [at 42.5 µM, active compounds read high]"

row,Structure (SMILES),activity change
1,O=C1CCN(c2ccccc2)N1,-0.0891%
2,CCCS(=O)c1ccc2nc(NC(=O)OC)[nH]c2c1 (stereo not given),"1.32% [at 42.5 µM, active compounds read high]"
3,O=C(C(Cl)Cl)N1CCOC12CCCCC2,1.09%
4,CC(CNC1CCCCC1)OC(=O)c1ccccc1 (stereo not given),"-0.0856% [at 42.5 µM, active compounds read high]"
5,C=Cc1ccccc1,0.0006%
6,CCNCCO,0.0117%
7,Cc1ccccc1C(=O)Nc1ccc(C(=O)N2CCCC(O)c3cc(Cl)ccc32)c(C)c1 (stereo not given),"-0.216% [at 42.5 µM, active compounds read high]"
8,CCOc1ccc(NC(N)=O)cc1,0.16%
9,CC(C)C1=CC2=CC[C@@H]3[C@](C)(CCC[C@@]3(C)C(=O)O)[C@H]2CC1,2.14%
10,O=Cc1ccc(O)c(O)c1O,"-6.72% [at 42.5 µM, active compounds read high]"
11,CN1[C@@H]2CC[C@H]1CC(OC(=O)c1c[nH]c3ccccc13)C2 (stereo not given in full),"1.39% [at 42.5 µM, active compounds read high]"
12,OCc1ccccc1O,"1.08% [at 42.5 µM, active compounds read high]"
13,CCc1nnc(NS(=O)(=O)c2ccc(N)cc2)s1,"0.0309% [at 42.5 µM, active compounds read high]"
14,C[C@@H](N)C(=O)O,"0.0244% [at 42.5 µM, active compounds read high]"
15,CN1CCN(c2c(F)cc3c(=O)c(C(=O)O)cn4c3c2SCC4)CC1,"-1.19% [at 42.5 µM, active compounds read high]"
16,CC(C)O,-3.63%
17,Cc1cc2c(s1)Nc1ccccc1N=C2N1CCN(C)CC1,"7.42% [at 42.5 µM, active compounds read high]"
18,Cc1cc2nc(N)sc2cc1C,6.33%
19,CC1CN(c2ccccc2)NC1=O (stereo not given),0.001%
20,C[C@]12CCC(=O)C=C1CC[C@@H]1[C@@H]2CC[C@@]2(C)[C@H]1CC[C@]2(O)C(=O)CO,"-0.023% [at 42.5 µM, active compounds read high]"
